Measured values: PubChem BioAssay AID1259343 (VanderVen Lab, College of Veterinary Medicine, Cornell …, 2017)
Out of some 6,200 compounds screened, about 2,900 (47%) were called active. The set was probably picked from earlier hits. This is one part of the list. Values without a mark were called inactive. No stated cut-off is given here; in the data, active means inhibition above about 50%; inactive means the rest.

Experiment: Mycobacterium tuberculosis growth inhibition, primary screen (AID 1259343)
Details: inhibition: at 10 µM, hits give high values; outcome: 10 uM

SMILES	inhibition
CCc1ccc(Nc2ccc([N+](=O)[O-])c3nonc23)cc1	85.6% (active)
Cc1cccc(NC(=O)/C=C/C2=C(Cl)c3ccccc3S2(=O)=O)c1C	102% (active)
COCC(=O)Nc1ccccc1-c1ccc(C(C)C)cc1	48.2%
Cc1cc(OCC2CN(C(=O)COc3ccccc3C)CCO2)ccc1Cl (configuration not stated)	50.9% (active)
C#CCN(CC=C)Cc1nc(-c2ccc(OCC)cc2)oc1C	-15.4%
c1ccc(N=c2scc(-c3ccccc3)n2CC2CCCO2)cc1 (configuration not stated)	20.4%
C[n+]1c2cc(N)ccc2cc2ccc(N)cc21	92% (active)
Cc1cc(C)c(C)c(S(=O)(=O)Nc2ccc(F)cc2)c1C	31.6%
CCc1ccc(CCOc2ccc(CC3SC(=O)NC3=O)cc2)nc1 (configuration not stated)	38.2%
c1ncc(-c2ccc(NCC3CCOCC3)cc2)o1	35.5%
O=C(NCCc1ccc2c(c1)OCCO2)C12CC3CC(CC(C3)C1)C2	45.1%
COc1ccc(N=C(c2cc([N+](=O)[O-])cc([N+](=O)[O-])c2)n2ccnc2)cc1	92.1% (active)
Cc1ccc(C2=NN3C(C2)c2cc(Cl)ccc2OC3c2ccncc2)cc1 (configuration not stated)	-54.8%
COc1ccc(F)c(-c2cc(C(=O)NC3CC3)ccn2)c1	82.8% (active)
O=[N+]([O-])c1cc(NS(=O)(=O)c2cc(Cl)cc(Cl)c2)ccc1Cl	21.6%
C=CCc1c(C)nc2c(-c3ccccc3)cnn2c1NCCOC	17.5%
Cn1cnnc1SCC(=O)Nc1ccc2oc3ccccc3c2c1	76.7% (active)
OCC1(Cc2ccccc2)CCCN(Cc2ccc(-c3ccco3)cc2)C1 (configuration not stated)	inactive
O=C(CC1C[C@@H]2CC[C@H]1C2)N1CCc2c(cnn2-c2ccccn2)C1 (some centres not stated)	49.8%
O=C(NC1CCCC1)c1cc(-c2cccs2)on1	93.6% (active)
CN1CCN(Cn2nc(-c3ccc4c(c3)OCO4)oc2=S)CC1	86.7% (active)
Cc1ccccc1-c1ncc(CN2CCCC2c2nonc2C)s1 (configuration not stated)	27.5%
CSc1nc(NCC(C)C)c2cnn(CCNC(=O)CC(C)C)c2n1	-2.36%
c1ccc(CCc2nc(-c3ccncc3)no2)cc1	inactive
O=C(CSc1nnnn1-c1ccccc1)NNC(=O)c1ccc(O)cc1O	11.6%
CCOC(=O)c1ccc(N=Cc2c(O)[nH]c(=O)[nH]c2=O)cc1	73.1% (active)

SMILES	inhibition
CC(C)c1cc(CN(C)C(=O)CC23CC4CC(CC(C4)C2)C3)no1	32.9%
O=C(Nc1cccc([N+](=O)[O-])c1)C1COc2ccccc2O1 (configuration not stated)	97.2% (active)
CCCc1nc(CN(C)c2nc(C)nc3sccc23)no1	14.1%
Cc1nn(-c2ccccc2)c(Cl)c1C(=O)Nc1ccccc1I	28.9%
C=CCNc1nnc(Sc2ncccc2[N+](=O)[O-])s1	98.3% (active)
COc1cc(C=Cc2ccc3ccccc3n2)cc(Br)c1O	73.5% (active)
O=C(Nc1n[nH]c(=S)s1)c1cccs1	103% (active)
CCOC(=O)c1ccc(NC(=O)N2CCN(C(=O)c3cc4ccoc4n3Cc3cccc(OC)c3)CC2C)cc1 (configuration not stated)	85.9% (active)
Cc1csc(NC(=O)C(C)Oc2cccc(Cl)c2)n1 (configuration not stated)	81.2% (active)
NC1=NC(c2cccc(Cl)c2)n2c(nc3ccccc32)N1 (configuration not stated)	56.7% (active)
O=C(NCc1ccc(OC(F)F)cc1)c1ccc(Cl)cc1	85.9% (active)
O=C1CCC(C(=O)N(Cc2ccc(F)cc2)c2nc(-c3ccccc3)cs2)=NN1	64.5% (active)
Nc1ccc(Oc2ccc(Br)cc2)cc1	39.8%
Nc1c2ccccc2nc2ccccc12 (tested in a mixture with another compound)	90.3% (active)
COc1cccc(CNC(=O)N(C)Cc2ccc(C(C)C)cc2)c1	85.7% (active)
CN(C)c1cc(C(=O)NCc2ccc(Cl)s2)ccn1	-1.2%
C=CCSc1nnc(-c2cc(Br)ccc2N)c(=O)[nH]1	76.5% (active)
Cn1c(CSc2ccccc2)nc2ccccc21	39%
Clc1cccc(CSc2nnc(-c3ccc4c(c3)OCO4)o2)c1	41.6%
COc1cc2c(cc1OC)CN(C(=O)CCl)CC2	83.7% (active)
Cc1cc(NC(=O)COc2ccc(C3=CCN(C(N)=O)CC3)cc2)ccc1Br	-21.6%
CCCCCC(=O)NN=Cc1ccc([N+](=O)[O-])cc1	100% (active)
CC(=O)NCCC1CCCCN1C(=O)Nc1ccc(Oc2ccccc2)cc1 (configuration not stated)	83.9% (active)
Oc1ccccc1CN1CCCC(Nc2cccc(F)c2)C1 (configuration not stated)	72.9% (active)
CCc1ccc(CNC(=O)c2ccc(Cl)s2)s1	45%
CCOc1ccc(NC(=O)Cc2ccc(C)s2)cc1	59.7% (active)

SMILES	inhibition
COc1ccc(C)cc1C(=O)Nc1ccc(N2CCCCC2)nc1	2.05%
Cc1ccn(CC(=O)N2CCC(C(=O)Nc3ccc(Oc4ccccc4F)cc3)CC2)n1	19.3%
COc1ccc(F)cc1C(=O)C1CCCN(C(=O)Nc2ccc(SC)cc2)C1 (configuration not stated)	2.1%
COc1ccc(N=C2SCCN2CC(=O)c2ccc(Cl)cc2)cc1	-4.26%
CC(C)SCC(=O)Nc1cnc2ccccc2c1	92.9% (active)
O=C1NC(=S)SC1=Cc1ccc(F)c(F)c1	88.5% (active)
Cc1cccc(-c2ccc(NC(=O)C3CCN(C(=O)c4ccncc4)CC3)cc2)c1	inactive
CC(NC(=O)c1cc2c(s1)-c1ccccc1OC2)c1ccc(Br)cc1 (configuration not stated)	-1.38%
Cc1ccc(Nc2nc(-c3ccccc3)nc(Cl)c2N)cc1	45.9%
c1cc(NC2CCCCCC2)c2cccnc2c1	9.23%
COc1c(Cl)cc(NC(=O)C2CC(=O)N(C)C2)cc1Cl (configuration not stated)	43.6%
CCC/C=C/c1ccc(NC(C)=O)nc1	92.5% (active)
COc1ccc(Cl)cc1C(=O)Nc1cc(C)nn1-c1nc(C)cc(=O)[nH]1	101% (active)
O=C(Nc1ncc(-c2ccccc2)s1)OCC(F)(F)F	0.3%
O=c1[nH]c2cc(Cl)c(Br)cc2o1	81.6% (active)
CCCCCCCSc1nnc2[nH]c(=O)cc(N)n12	inactive
COc1ccccc1OC(C)c1nc(Cc2cccc(C(F)(F)F)c2)no1 (configuration not stated)	36.2%
COc1ccc(C2NC(=O)NC(C)=C2C(=O)OCc2ccccc2)c(OC)c1 (configuration not stated)	-11.8%
O=S(=O)(Nc1ccc(Br)cc1F)c1cccs1	31.8%
Cc1cc(C)cc(-c2nn(CN3CCOCC3(C)C)c(=S)o2)c1	-38.7%
O=C1OC(c2ccccc2Br)=NC1=Cc1ccc2ccccc2c1	-28.9%
Cc1ccc(-c2nc(SCc3ncc(C(C)C)o3)n[nH]2)cc1	11.4%
CCCC1CCCN(C(=O)c2cc3ccccc3cc2O)CC1 (configuration not stated)	23.5%
OC1(c2ccc(OCc3ccccc3)cc2)CCOCC1	30.5%
CCN=c1scc(-c2ccc(C)c(C)c2)n1N=Cc1cccnc1	-8.38%
Clc1ccc(C2CC(c3ccc(Cl)cc3)n3nnnc3N2)cc1 (configuration not stated)	66.5% (active)

SMILES	inhibition
CCCCc1ccc(NC(=O)CSc2n[nH]c(=O)c3cc(-c4ccco4)nn23)cc1	98.1% (active)
NC(Cc1ccc(C(F)(F)F)cc1)c1csc(Nc2nccc(C(F)(F)F)n2)n1 (configuration not stated)	94.8% (active)
CC1CCN(Cc2ncc(-c3ccccc3)o2)C2CCCCC12 (configuration not stated)	72.5% (active)
C(=NC1=NN(c2ccccc2)CC1)c1ccccc1	54% (active)
CC1CC(=O)NN1CC(=O)N1c2ccccc2OCC1c1ccccc1 (configuration not stated)	26.4%
c1csc(CCNc2ncnc3sc4c(c23)CCC4)c1	-1.33%
O=c1ccc2ccc(O)cc2o1	74% (active)
N#Cc1ccc(CN2CC=C(c3ccc(O)cc3)CC2)c(F)c1	-43%
Cc1nnsc1C(=O)N1CCCC(C(=O)Nc2cccc(-c3ccc(F)cc3)c2)C1 (configuration not stated)	17.2%
Cc1cc2cc(NC(=O)c3ccc(CN4CC[C@H](O)C4)cc3)ccc2o1	91.8% (active)
CC(C)CC(N)c1csc(Nc2ccc(C(F)(F)F)cn2)n1 (configuration not stated)	91.8% (active)
N#Cc1ccc([N+](=O)[O-])c(O)c1	77.2% (active)
Cc1ccc(NCc2nsc(N(C)C)n2)c(F)c1	51% (active)
Cc1ccc2c(CC(=O)NC(C)C3CC4CCC3C4)coc2c1 (configuration not stated)	12.9%
Fc1ccc(/C=C/c2nnc(-c3ccccc3Cl)o2)cc1	42.9%
COc1cccc(-c2ccc(NC(=O)C3CCCN(C(=O)c4ccoc4)C3)cc2)c1 (configuration not stated)	inactive
Cc1cc(N)n(-c2nc3c(cnn3-c3ccc(C)c(C)c3)c(=O)[nH]2)n1	33.8%
COc1ccc(Oc2cnn(-c3ccc(Cl)cc3)c(=O)c2Nc2ccc(C(=O)O)cc2)cc1	28%
CCc1ccc(C(=O)Nc2ncc(C)s2)s1	62.1% (active)
CC(C)(C)c1cc2nc(C(=O)O)cc(-c3ccccc3F)n2n1	62.4% (active)
COc1cc(CNCCO)cc(Cl)c1OCc1ccc(Cl)cc1Cl	83% (active)
COc1ccc(C(=O)Nc2cc(C3CC3)nn2-c2nc(C)c(C)c(=O)[nH]2)c(OC)c1	90% (active)
Cc1cccc(C(=O)Nc2cc(-c3cccs3)nn2-c2nc(C)cc(=O)[nH]2)c1	0.07%
Cc1ccc(N=Cc2c(Nc3ccccc3)nc3c(C)cccn3c2=O)cc1	-12%
